These results are taken from PubChem BioAssay.

Each structure is given as a SMILES string. Activity calls are given as the source filed them.

In assay [1] the test system is Plasmodium falciparum Sir2 (PF13_0152, Sir2A). Kind of assay: Plasmodium falciparum Sir2A binding compounds – biochemical, small-molecule microarray, 635 nm fluorescence, primary screen (AID 1098).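 Note: score merges spot fluorescence intensity with its signal-to-noise ratio.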 To be noted: fluorescence 635 nm, higher = more signal.
The nature of assay [2]: probe aDKK1 binding to arrayed compounds – biochemical, biotinylated probe, 635/667 nm fluorescence, primary screen (AID 1099).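 Note: score merges 667nm spot fluorescence with signal to noise across triplicate slides; reference of the scale not given here.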 As to conditions: small-molecule microarray, higher = more signal.
A short description of assay [3]: probe aCHRDL2 binding to arrayed compounds – biochemical, biotinylated probe, 635/667 nm fluorescence, primary screen (AID 1100). To be noted: small-molecule microarray, higher = more signal.
Assay [4] is described as follows: change in splice reporter luminescence, either direction, cell-based, HEK293, spliceosome inhibition project, primary screen (AID 1101).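 Note: HEK293 cells carrying a splicing-competent luciferase reporter gene; test concentration not given here.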 To be noted: HEK293 splicing luciferase reporter, 24 h, higher = more signal, called active from +8 up or from −8 down.
The target of assay [5] is Fibroblast growth factor 10 (Homo sapiens) (UniProt O15520). As to the kind of experiment: compounds binding fibroblast growth factor 10 – biochemical, small-molecule microarray, 635 nm fluorescence, primary screen (AID 1102). To be noted: FGF10 binding, fluorescence 635 nm, higher = more signal.
Fibroblast growth factor 10 (Homo sapiens), sequence (O15520 whole entry, looked up): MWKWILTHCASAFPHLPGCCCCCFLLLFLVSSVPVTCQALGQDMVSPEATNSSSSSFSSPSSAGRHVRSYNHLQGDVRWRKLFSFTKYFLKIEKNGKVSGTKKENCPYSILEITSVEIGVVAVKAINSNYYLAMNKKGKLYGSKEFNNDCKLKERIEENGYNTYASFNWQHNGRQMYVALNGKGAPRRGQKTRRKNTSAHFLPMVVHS
The test system of assay [6] is glycogen synthase kinase-3 (GSK3A per assay name; protocol says GSK3B). As to the kind of experiment: compounds binding glycogen synthase kinase-3 – biochemical, small-molecule microarray, 635 nm fluorescence, GSK3A, primary screen (AID 1103). Note: the record names both GSK3A and GSK3B. To be noted: fluorescence 635 nm, higher = more signal.
The target in assay [7] is Epidermal growth factor receptor (Homo sapiens) (UniProt P00533). As to the kind of experiment: compounds binding epidermal growth factor receptor – biochemical, small-molecule microarray, 635 nm fluorescence, primary screen (AID 1104).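 Note: score merges 667 nm emission intensity with spot signal to noise over triplicate slides.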 As to conditions: EGFR binding, higher = more signal.
Epidermal growth factor receptor (Homo sapiens), sequence (P00533 whole entry, looked up): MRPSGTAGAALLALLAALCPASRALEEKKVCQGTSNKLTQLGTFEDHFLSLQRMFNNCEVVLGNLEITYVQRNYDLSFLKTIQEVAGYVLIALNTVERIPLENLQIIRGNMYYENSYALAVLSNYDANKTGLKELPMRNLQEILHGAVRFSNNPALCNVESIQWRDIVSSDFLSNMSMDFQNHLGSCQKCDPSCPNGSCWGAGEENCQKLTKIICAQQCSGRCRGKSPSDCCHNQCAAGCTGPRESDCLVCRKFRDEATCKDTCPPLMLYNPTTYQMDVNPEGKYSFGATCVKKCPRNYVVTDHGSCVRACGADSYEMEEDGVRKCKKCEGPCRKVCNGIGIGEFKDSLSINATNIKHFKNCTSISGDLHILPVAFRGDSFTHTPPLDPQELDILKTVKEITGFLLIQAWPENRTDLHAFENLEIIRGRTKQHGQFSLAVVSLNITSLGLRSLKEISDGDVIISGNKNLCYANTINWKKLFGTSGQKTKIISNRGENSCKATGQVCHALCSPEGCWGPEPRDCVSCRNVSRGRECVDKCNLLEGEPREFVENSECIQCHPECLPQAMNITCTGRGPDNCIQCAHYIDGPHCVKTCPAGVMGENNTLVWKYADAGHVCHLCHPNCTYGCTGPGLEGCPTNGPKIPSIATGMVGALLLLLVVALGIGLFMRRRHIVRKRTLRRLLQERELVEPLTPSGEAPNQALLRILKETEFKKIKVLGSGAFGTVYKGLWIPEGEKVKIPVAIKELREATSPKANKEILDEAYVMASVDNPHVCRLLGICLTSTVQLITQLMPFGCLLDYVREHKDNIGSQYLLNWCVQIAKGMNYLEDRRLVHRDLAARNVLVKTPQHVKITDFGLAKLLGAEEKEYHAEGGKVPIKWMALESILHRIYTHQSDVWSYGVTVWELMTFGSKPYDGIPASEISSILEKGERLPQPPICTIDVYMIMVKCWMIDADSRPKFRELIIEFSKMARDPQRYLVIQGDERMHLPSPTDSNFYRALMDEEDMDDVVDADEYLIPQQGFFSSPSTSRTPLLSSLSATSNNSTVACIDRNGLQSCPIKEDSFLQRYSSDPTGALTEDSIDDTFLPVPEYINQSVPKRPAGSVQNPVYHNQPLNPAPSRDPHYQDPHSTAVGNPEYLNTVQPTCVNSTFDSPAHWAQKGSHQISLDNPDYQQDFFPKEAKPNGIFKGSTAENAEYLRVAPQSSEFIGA
The target of assay [8] is Follistatin-related protein 3 (Homo sapiens) (UniProt O95633). Kind of assay: compounds binding follistatin-related protein 3 – biochemical, small-molecule microarray, 635 nm fluorescence, primary screen (AID 1105).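 Note: score merges emission near 667 nm and signal to noise per printed spot across three slides.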 To be noted: FSTL3 binding, higher = more signal.
Follistatin-related protein 3 (Homo sapiens), sequence (O95633 whole entry, looked up): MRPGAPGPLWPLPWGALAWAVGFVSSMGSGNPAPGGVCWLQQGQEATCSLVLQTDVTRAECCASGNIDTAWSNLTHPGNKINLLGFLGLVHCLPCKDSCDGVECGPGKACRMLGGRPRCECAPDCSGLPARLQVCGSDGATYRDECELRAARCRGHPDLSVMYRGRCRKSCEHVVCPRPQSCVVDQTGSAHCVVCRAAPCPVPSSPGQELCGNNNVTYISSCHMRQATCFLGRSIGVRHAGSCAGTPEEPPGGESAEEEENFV
Assay [9] has as its target Dickkopf-related protein 1 (Homo sapiens) (UniProt O94907). Kind of assay: small molecules binding DKK1 protein – biochemical, small-molecule microarray, 635 nm fluorescence scan, primary screen (AID 1106).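 Note: score merges emission near 667 nm with signal to noise over three replicate slides.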 As to conditions: higher = more signal.
Assay [10] relates to Inhibin beta A chain (activin A). Kind of assay: small molecules binding activin A – biochemical, small-molecule microarray, 635 nm fluorescence scan, primary screen (AID 1107).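 Note: mouse activin A protein probed at 4.33 µg/mL on printed slides; score merges bound-protein fluorescence near 667 nm with spot signal-to-noise.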 As to conditions: INHBA, higher = more signal.

Dickkopf-related protein 1 (Homo sapiens), sequence (O94907 whole entry, looked up): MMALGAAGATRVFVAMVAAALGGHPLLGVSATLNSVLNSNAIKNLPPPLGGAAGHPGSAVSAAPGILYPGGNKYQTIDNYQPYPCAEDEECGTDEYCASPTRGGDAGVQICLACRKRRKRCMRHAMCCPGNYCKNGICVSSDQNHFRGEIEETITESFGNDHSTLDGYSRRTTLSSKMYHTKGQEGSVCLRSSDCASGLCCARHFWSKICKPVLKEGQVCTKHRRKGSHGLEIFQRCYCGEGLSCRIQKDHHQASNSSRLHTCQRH

In the case of `CC(=O)OC[C@H]1O[C@H](CC=NO[C@H](C)c2cn([C@@H]3COC[C@H]3O)nn2)C=C[C@@H]1OC(C)=O`, the composite z-score in assay [1] was 0.197; in assay [2], -0.185; in assay [3] it was -0.434; in [5] it was 0.172; in assay [6], 0.0915; in assay [7] it was 0.476. The composite z-score in assay [8] worked out at 0.255; in [9], 1.1; in [10], 0.257. The z-score in [4] is -1.06 (inactive).

On to `COC(=O)[C@H](C)NC(=O)CCC1CC(OC(=O)NCCc2ccc(F)cc2)CC2(CCCC(COC(=O)NCc3ccccc3)O2)O1` (stereo not given in full), for which the composite z-score in assay [1] is 0.768; in assay [2], -0.128; in assay [3] it was -0.37; in [5], 0.834; in [6] it was 1.28; in assay [7], 0.462. The composite z-score in assay [8] worked out at 1.29; in assay [9], 0.477; in [10], 0.0384. In assay [4], the z-score was -0.114 (inactive).

Take `CO[C@H]1COC(=O)[C@H](CCSC)NC(=O)CC=C[C@@H](C)[C@H](OC)COC(=O)[C@@H](OCc2ccccc2)C=C[C@@H]1C`: the composite z-score in [1] was 0.988; in [2], -0.488; in [3], -0.513; in assay [5] it was 0.605; in assay [6] it was 0.751; in [7] it was 0.975. The composite z-score in assay [8] is 0.922; in assay [9] it was 1.38; in assay [10], 0.824. For the same compound, in assay [4], the z-score is 0.45 (inactive).

For the compound `CC(CCN1CCCCc2nc(C)c(C)cc21)=NOC[C@@H](O)[C@H]1O[C@@H]2OC(C)(C)O[C@@H]2[C@H]1O`, the composite z-score in assay [1] was 0.577; in [2], -0.32; in assay [3] it was -1.02; in [5] it was 0.313; in assay [6] it was 0.397; in [7], 0.774. Also, the composite z-score in [8] was 0.718; in assay [9] it was 0.874; in [10], -0.0196. Further, in assay [4], the z-score was 0.595 (inactive).

Take `CC(C)=NO[C@H](C)c1cn([C@@H]2COC[C@H]2O)nn1`: the composite z-score in assay [1] is 0.52; in assay [2] it was -0.0146; in assay [3] it was -0.607; in assay [5] it was 0.728; in assay [6] it was 0.788; in assay [7], 0.539. Moreover, the composite z-score in assay [8] was 0.67; in assay [9], 0.669; in assay [10] it was -0.0201. For the same compound, the z-score in assay [4] is -0.413 (inactive).

For `CC(=O)OC[C@H]1O[C@H](CCON=C(C)CCN2CCCc3nc(C)c(C)cc32)C=C[C@@H]1OC(C)=O`, the composite z-score in [1] is 0.773; in assay [2] it was -0.108; in [3], -0.408; in assay [5] it was 0.932; in assay [6], 1.24; in assay [7] it was 0.986. Besides, the values for the composite z-score in [8], in assay [9] and in assay [10] were 1.16, 0.735 and 0.965, respectively. In addition, the z-score in assay [4] is 1.06 (inactive).

With `CCOC(=O)CCN1C(=O)[C@H]2[C@@H]3C(=CC[C@H]2C1=O)C(=O)[C@H]1O[C@H]1[C@H]3O`, the composite z-score in assay [1] is 1.1; in [2], -0.33; in assay [3], -0.291; in assay [5], -0.632; in [6], -0.837; in [7] it was -0.0633. The composite z-score in [8] was -1.16; in assay [9], -0.324; in [10], -0.483. In addition, the z-score in [4] is 6.66 (inactive).

On to `CCOC(=O)[C@H](CC(C)C)NC(=O)CCC1CC(OC(=O)NCCc2ccc(F)cc2)CC2(CCCC(COC(=O)NCCOC)O2)O1` (stereo not given in full), for which the composite z-score in assay [1] is 0.745; in assay [2] it was 0.0045; in [3], -0.411; in assay [5], 1.15; in assay [6], 0.953; in [7], 0.633. Moreover, the composite z-score in [8] was 1.36; in [9], 0.96; in assay [10] it was -0.0586. Besides, in [4], the z-score was -0.0891 (inactive).

Take `CCOC(=O)[C@H](Cc1ccccc1)NC(=O)CCC1CC(OC(=O)NCc2cccc3ccccc23)CC2(CCCC(COC(=O)NCc3ccc4c(c3)OCO4)O2)O1` (stereo not given in full): the composite z-score in assay [1] is 0.216; in [2], -0.0102; in assay [3], -0.343; in assay [5], 0.587; in [6] it was -0.0333; in [7], 0.179. Further, the composite z-score in assay [8] stood at 0.224; in assay [9], 0.141; in [10], 0.325. Also, the z-score in assay [4] was 0.277 (inactive).

Turning to `CCOC(=O)NN=C1C[C@@H](O)[C@@H](O)[C@@H]2[C@@H]3C(=O)N(c4ccc(F)cc4F)C(=O)[C@@H]3CC[C@H]12`, the composite z-score in [1] is -0.304; in assay [2], -0.349; in assay [3] it was -0.626; in assay [5], 0.158; in [6] it was 0.544; in assay [7], 0.742. Further, the composite z-score came out at 0.438 in assay [8], 0.871 in assay [9] and 0.0584 in assay [10]. Further, in [4], the z-score is -1.43 (inactive).

For the compound `O=C1[C@H]2[C@H]3[C@H](O)[C@H](O)CC(=NOC[C@@H](O)COCc4ccco4)[C@@H]3CC[C@H]2C(=O)N1C1CCCCC1`, the composite z-score in assay [1] is 0.225; in assay [2], -0.401; in assay [3], -1.26; in assay [5], -0.102; in assay [6] it was 1.04; in [7] it was 0.783. The results for the composite z-score in assay [8], in assay [9] and in assay [10] were 1.36, 1.46 and 1.23, respectively. Moreover, the z-score in assay [4] is 0.76 (inactive).

Take `O=C1[C@H]2[C@H]3[C@H](O)[C@H](O)CC(=NOC[C@@H](O)COCc4ccco4)[C@@H]3CC[C@H]2C(=O)N1Cc1ccccc1`: the composite z-score in [1] is -0.422; in assay [2] it was -0.316; in assay [3], -0.611; in assay [5] it was 0.146; in assay [6] it was 1.34; in [7], 0.603. Moreover, the composite z-score is 1.51 in [8], 0.833 in [9] and 1.34 in assay [10]. The z-score in assay [4] is -0.153 (inactive).

As to `O=C1C2=CC[C@H]3C(=O)N(C4CCCCC4)C(=O)[C@H]3[C@H]2[C@H](O)[C@@H]2O[C@H]12`, the composite z-score in assay [1] was -0.541; in assay [2], -0.121; in [3], -0.588; in assay [5], -0.246; in assay [6] it was -1.31; in [7], 0.0862. In addition, the figures for the composite z-score in [8], in assay [9] and in assay [10] were -1.22, 0.271 and -0.185, respectively. Moreover, in assay [4], the z-score is 15.3 (active).
